Test results published in the supplement of paper PMC11732987, “Enantioselective OTUD7B fragment discovery through chemoproteomics screening and high-throughput optimisation” (Communications Chemistry, 2025).
A number with no mark means an inactive call.

Compound: ClCC(=O)NC1(CCCC1)C#N
Test: log2 ratio of Biotin-Ahx-Ub-VS probe labelling (compound/DMSO); higher = less target engagement, active = hit call of the paper (q ≤ 0.05, log2 ratio ≤ -1)
Settings: compound concentration: 50uM; treatment time: 3 h
Experimental: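 Round 2 competitive ABPP in HEK293T lysate. Compounds were tested at 50 and 200 µM for 3 h, followed by Biotin-Ahx-Ub-VS enrichment and diaPASEF LC-MS/MS. Values are the average log2 ratio (compound/DMSO) from an unpaired t-test (n=3 treated, n=26 DMSO).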

Chain of UniProt Q92905 (Q92905 whole entry, looked up): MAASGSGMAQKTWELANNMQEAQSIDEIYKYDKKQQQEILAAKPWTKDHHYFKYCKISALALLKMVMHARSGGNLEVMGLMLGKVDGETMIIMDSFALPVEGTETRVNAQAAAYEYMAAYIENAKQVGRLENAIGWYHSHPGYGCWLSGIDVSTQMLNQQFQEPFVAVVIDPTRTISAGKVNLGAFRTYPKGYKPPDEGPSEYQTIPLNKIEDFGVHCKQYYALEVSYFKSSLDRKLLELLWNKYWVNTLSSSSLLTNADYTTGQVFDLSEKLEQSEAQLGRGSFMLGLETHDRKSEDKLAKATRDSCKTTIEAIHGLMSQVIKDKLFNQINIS
Chain of UniProt P62068 (P62068 whole entry): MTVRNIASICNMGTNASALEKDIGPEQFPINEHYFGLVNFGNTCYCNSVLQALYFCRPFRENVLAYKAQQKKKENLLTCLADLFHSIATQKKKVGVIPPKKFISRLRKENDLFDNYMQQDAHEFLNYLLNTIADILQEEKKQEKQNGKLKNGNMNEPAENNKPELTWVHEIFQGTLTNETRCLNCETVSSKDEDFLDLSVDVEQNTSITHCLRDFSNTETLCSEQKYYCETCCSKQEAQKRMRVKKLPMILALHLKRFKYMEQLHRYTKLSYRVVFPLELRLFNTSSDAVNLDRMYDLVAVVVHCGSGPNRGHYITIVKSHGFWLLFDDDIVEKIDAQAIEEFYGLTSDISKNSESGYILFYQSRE
Chain of UniProt Q70EL1 (Q70EL1 whole entry): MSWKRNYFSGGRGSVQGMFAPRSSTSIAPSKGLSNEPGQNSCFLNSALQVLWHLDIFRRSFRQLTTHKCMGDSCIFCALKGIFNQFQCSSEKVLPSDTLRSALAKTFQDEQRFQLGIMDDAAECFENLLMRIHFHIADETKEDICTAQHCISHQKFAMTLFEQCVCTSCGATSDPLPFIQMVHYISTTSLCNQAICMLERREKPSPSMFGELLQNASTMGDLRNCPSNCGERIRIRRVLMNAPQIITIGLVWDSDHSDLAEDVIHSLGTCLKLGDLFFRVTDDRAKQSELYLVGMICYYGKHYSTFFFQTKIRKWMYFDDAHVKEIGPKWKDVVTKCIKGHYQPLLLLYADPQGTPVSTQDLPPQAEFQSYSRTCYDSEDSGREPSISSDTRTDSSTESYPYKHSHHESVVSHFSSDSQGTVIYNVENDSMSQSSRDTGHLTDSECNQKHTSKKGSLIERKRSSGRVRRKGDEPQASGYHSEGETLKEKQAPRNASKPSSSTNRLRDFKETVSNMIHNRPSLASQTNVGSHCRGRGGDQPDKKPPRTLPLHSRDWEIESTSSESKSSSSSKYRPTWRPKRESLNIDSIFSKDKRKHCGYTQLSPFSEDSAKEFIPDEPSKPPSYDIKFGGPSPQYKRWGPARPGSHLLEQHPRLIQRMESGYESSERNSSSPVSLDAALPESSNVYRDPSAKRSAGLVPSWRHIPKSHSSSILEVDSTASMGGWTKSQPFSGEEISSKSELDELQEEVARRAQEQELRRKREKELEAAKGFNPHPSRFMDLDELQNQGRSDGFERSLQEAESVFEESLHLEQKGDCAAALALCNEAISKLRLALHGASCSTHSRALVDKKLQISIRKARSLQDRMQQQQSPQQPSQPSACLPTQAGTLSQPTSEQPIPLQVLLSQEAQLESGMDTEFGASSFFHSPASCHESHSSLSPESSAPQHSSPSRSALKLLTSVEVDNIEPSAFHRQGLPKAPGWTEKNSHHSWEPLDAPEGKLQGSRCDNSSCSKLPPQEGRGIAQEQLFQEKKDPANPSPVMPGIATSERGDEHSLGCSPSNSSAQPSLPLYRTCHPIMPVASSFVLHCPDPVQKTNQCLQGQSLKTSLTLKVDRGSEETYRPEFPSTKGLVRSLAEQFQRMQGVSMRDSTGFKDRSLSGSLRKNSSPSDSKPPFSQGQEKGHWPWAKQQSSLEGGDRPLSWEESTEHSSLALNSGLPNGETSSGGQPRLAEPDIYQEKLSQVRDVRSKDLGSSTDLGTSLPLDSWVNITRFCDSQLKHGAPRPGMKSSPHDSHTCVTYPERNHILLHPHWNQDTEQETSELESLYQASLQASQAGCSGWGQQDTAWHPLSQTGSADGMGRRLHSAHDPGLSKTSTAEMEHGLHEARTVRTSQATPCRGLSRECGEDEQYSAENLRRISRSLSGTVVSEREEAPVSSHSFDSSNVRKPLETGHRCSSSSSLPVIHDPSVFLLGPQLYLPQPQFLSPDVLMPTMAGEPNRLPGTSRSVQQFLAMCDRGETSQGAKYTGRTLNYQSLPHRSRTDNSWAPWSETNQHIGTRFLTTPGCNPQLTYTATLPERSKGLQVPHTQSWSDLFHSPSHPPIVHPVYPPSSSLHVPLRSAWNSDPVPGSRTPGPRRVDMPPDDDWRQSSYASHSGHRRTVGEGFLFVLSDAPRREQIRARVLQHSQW
Chain of UniProt Q9NUU6 (Q9NUU6 whole entry): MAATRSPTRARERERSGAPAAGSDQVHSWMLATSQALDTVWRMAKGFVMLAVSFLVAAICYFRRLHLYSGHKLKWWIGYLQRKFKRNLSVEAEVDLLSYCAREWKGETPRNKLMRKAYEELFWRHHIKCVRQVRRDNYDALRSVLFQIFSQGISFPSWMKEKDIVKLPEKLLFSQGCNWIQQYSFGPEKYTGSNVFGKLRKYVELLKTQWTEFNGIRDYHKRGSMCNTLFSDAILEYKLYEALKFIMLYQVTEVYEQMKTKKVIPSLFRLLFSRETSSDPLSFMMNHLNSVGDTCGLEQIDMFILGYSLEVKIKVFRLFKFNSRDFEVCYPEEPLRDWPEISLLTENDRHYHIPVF
Chain of UniProt O75317 (O75317 whole entry): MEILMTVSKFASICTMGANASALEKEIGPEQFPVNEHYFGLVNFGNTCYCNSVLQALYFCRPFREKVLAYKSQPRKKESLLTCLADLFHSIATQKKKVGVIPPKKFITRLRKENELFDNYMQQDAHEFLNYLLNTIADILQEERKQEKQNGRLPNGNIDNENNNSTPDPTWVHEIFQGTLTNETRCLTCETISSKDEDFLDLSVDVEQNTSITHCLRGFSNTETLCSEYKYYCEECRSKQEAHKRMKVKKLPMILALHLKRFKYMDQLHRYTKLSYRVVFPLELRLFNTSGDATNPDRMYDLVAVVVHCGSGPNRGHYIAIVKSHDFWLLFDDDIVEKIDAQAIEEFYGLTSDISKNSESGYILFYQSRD
Chain of UniProt Q96FW1 (Q96FW1 whole entry): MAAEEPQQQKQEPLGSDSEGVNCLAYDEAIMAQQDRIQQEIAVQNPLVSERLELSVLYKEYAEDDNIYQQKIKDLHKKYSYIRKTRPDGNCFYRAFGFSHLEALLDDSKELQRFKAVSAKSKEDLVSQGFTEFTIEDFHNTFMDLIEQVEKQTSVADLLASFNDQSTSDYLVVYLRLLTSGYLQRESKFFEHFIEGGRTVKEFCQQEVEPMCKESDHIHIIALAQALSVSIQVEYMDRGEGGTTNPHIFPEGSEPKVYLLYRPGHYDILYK
Chain of UniProt Q9Y5K5 (Q9Y5K5 whole entry): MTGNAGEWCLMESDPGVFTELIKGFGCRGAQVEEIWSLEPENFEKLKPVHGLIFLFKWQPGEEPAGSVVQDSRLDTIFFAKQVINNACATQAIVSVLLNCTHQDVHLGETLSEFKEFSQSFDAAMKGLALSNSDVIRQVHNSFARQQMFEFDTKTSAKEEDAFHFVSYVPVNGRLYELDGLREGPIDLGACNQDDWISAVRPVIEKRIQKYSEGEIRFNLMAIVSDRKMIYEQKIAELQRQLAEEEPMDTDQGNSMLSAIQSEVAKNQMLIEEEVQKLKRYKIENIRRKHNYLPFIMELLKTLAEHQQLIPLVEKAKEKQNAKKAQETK
Chain of UniProt O15372 (O15372 whole entry): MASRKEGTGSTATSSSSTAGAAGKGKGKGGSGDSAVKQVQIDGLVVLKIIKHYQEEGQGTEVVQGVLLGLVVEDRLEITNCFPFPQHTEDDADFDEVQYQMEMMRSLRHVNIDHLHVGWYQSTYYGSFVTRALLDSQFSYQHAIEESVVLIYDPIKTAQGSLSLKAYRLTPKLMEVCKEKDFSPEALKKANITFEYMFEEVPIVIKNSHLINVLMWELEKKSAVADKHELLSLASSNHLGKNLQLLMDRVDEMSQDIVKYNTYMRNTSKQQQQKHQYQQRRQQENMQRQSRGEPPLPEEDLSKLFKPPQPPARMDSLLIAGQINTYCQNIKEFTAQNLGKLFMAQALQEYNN
Chain of UniProt Q9UPT9 (Q9UPT9 whole entry): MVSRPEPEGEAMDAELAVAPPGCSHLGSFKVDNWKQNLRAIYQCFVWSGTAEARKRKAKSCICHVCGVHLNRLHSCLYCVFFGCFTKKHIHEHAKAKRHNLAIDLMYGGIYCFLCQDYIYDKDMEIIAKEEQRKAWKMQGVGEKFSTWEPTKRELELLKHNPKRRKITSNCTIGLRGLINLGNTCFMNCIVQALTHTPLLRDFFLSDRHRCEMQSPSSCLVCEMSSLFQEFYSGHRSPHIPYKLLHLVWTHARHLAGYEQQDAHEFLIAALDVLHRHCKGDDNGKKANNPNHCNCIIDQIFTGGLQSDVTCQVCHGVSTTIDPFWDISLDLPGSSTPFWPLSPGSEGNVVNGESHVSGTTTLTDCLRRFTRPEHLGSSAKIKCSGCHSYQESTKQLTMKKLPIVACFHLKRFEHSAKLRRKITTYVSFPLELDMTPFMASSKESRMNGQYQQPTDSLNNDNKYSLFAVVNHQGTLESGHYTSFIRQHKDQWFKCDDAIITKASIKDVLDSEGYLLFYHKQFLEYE

Row | Target | log2 ratio of Biotin-Ahx-Ub-VS probe labelling
1 | COPS5 (UniProt Q92905) | 0.531
2 | USP54 (UniProt Q70EL1) | -0.959
3 | UCHL5 (UniProt Q9Y5K5) | -0.245
4 | USP12 (UniProt O75317) | -0.429
5 | FAM105A (UniProt Q9NUU6) | -0.0646
6 | EIF3H (UniProt O15372) | -0.0689
7 | OTUB1 (UniProt Q96FW1) | -0.00568
8 | USP22 (UniProt Q9UPT9) | 0.0772
9 | USP46 (UniProt P62068) | -0.274

Same assay, conditions: compound concentration: 200uM; treatment time: 3 h

Row | Target | log2 ratio of Biotin-Ahx-Ub-VS probe labelling
10 | COPS5 (UniProt Q92905) | 0.0873
11 | USP54 (UniProt Q70EL1) | -2.5 (active)
12 | UCHL5 (UniProt Q9Y5K5) | -0.19
13 | USP12 (UniProt O75317) | 0.0646
14 | FAM105A (UniProt Q9NUU6) | 0.0452
15 | EIF3H (UniProt O15372) | 0.0852
16 | OTUB1 (UniProt Q96FW1) | 0.00171
17 | USP22 (UniProt Q9UPT9) | -0.266
18 | USP46 (UniProt P62068) | -0.249
